Among the data in PubChem BioAssay (NCI) are growth values, retold here.

Structures are written as SMILES. The panel holds about 83,000 compounds, 20% with a hit somewhere; the sample as a whole holds those more often.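 Note: values are percent growth. 100 is the growth of untreated cells, values between 100 and 0 indicate rising inhibition; between -100 and 0 indicates cell death.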 Unmarked numbers belong to inactive results. Calls of active or inactive are those of the source. The calls were made as follows: active = growth percent below 10; inactive = the rest.

Test systems include SK-MEL-2 melanoma; EKVX NSCLC; SN12C renal; UO-31 renal; TK-10 renal; ACHN renal; CAKI-1 renal; A498 renal; CCRF-CEM leukemia; MOLT-4 leukemia; SR leukemia; RPMI-8226 leukemia; OVCAR-8 ovarian; OVCAR-5 ovarian; OVCAR-4 ovarian; SK-OV-3 ovarian; IGROV1 ovarian; OVCAR-3 ovarian; HS 578T breast; NCI/ADR-RES ovarian.
Common to all, as to assay: NCI-60 one-dose screen, 48 h (100 = growth as untreated, 0 = no growth, -100 = all killed)
Holding throughout (conditions): 10 µM unless noted

As for `COC(=O)c1ccc(-n2cc(CCCOS(=O)(=O)c3ccc(F)cc3)nn2)cc1`, the growth in the assay with SK-MEL-2 melanoma was 101%; with EKVX NSCLC, 101%; in the assay on SN12C renal, 100%; in the assay with UO-31 renal, 88.2%; in the assay with TK-10 renal it was 102%; with ACHN renal, 101%. In addition, the growth in the assay with CAKI-1 renal is 90.6%; with A498 renal, 84.4%; in the assay with CCRF-CEM leukemia, 96.8%; with MOLT-4 leukemia, 95.7%; with SR leukemia, 87.4%; in the assay on RPMI-8226 leukemia, 97.3%. Moreover, the growth was 96.2% in the assay on OVCAR-8 ovarian; 98.6% with OVCAR-5 ovarian; 94.4% with OVCAR-4 ovarian; 102% with SK-OV-3 ovarian; 102% with IGROV1 ovarian; 107% with OVCAR-3 ovarian. For the same compound, the growth in the assay on HS 578T breast was 93.6%; in the assay with NCI/ADR-RES ovarian, 106%.

In the case of `Nc1nc(=O)n([C@H]2CC=C(CO)O2)cc1F`, the growth is 102% in the assay with SK-MEL-2 melanoma; 110% in the assay on EKVX NSCLC; 96.8% with SN12C renal; 91.5% in the assay on UO-31 renal; 99.3% in the assay on TK-10 renal; 110% in the assay on ACHN renal. For the same compound, the growth with CAKI-1 renal is 94.6%; with A498 renal, 75.8%; in the assay with CCRF-CEM leukemia, 103%; in the assay with MOLT-4 leukemia it was 90.5%; in the assay with SR leukemia, 86.1%; with RPMI-8226 leukemia it was 101%. Moreover, the growth is 99.7% in the assay with OVCAR-8 ovarian; 89.3% with OVCAR-5 ovarian; 107% in the assay on OVCAR-4 ovarian; 101% in the assay on SK-OV-3 ovarian; 95.2% in the assay with IGROV1 ovarian; 104% in the assay on OVCAR-3 ovarian. The growth in the assay on HS 578T breast was 83.6%; in the assay on NCI/ADR-RES ovarian, 104%.

Consider `Cn1nc(-c2ccc(Cl)cc2)nc2c(=O)n(C)c(=O)nc1-2`, for which the growth in the assay with SK-MEL-2 melanoma was -44.6% (active); with EKVX NSCLC, -31.2% (active); in the assay on SN12C renal, -72.5% (active); in the assay with UO-31 renal, 12.3%; in the assay on TK-10 renal, 70.3%; with ACHN renal it was -88.7% (active). For the same compound, the growth was 6.17% (active) with CAKI-1 renal; -94.8% (active) in the assay with A498 renal; -27.6% (active) in the assay with CCRF-CEM leukemia; -47.3% (active) in the assay with MOLT-4 leukemia; -40.5% (active) with SR leukemia; -22.7% (active) with RPMI-8226 leukemia. Moreover, the growth was -58.8% (active) in the assay on OVCAR-8 ovarian; -89.1% (active) with OVCAR-5 ovarian; -99.7% (active) in the assay with OVCAR-4 ovarian; 32.6% in the assay with SK-OV-3 ovarian; 7.78% (active) in the assay on IGROV1 ovarian; -40.2% (active) in the assay with OVCAR-3 ovarian. In addition, the growth in the assay on HS 578T breast is -4.75% (active); with NCI/ADR-RES ovarian, -21.5% (active).

In the case of `O=C1/C(=C/c2cccc([N+](=O)[O-])c2)COc2ccc(O)c(O)c21`, the growth with SK-MEL-2 melanoma is -25.4% (active); in the assay with EKVX NSCLC, 34.7%; with SN12C renal it was -71.3% (active); with UO-31 renal, -98.8% (active); with TK-10 renal it was -48.5% (active); in the assay on ACHN renal it was -98.4% (active). Further, the growth with CAKI-1 renal was -67.5% (active); with A498 renal, 99.7%; in the assay on CCRF-CEM leukemia, 0.148% (active); with MOLT-4 leukemia, -1.81% (active); in the assay on SR leukemia it was 8.03% (active); with RPMI-8226 leukemia it was -24.7% (active). Also, the growth was 5.45% (active) in the assay on OVCAR-8 ovarian; -48.8% (active) in the assay with OVCAR-5 ovarian; 15.3% in the assay with OVCAR-4 ovarian; 68.9% in the assay on SK-OV-3 ovarian; -21.6% (active) in the assay on IGROV1 ovarian; -83.6% (active) in the assay with OVCAR-3 ovarian. Also, the figures for the growth with HS 578T breast and in the assay on NCI/ADR-RES ovarian were 6.86% (active) and 9.52% (active), respectively.

As to `O=C1N/C(=N/N=C(c2ccccc2)c2ccccc2)S/C1=C\c1ccc(Br)cc1`, the growth in the assay with SK-MEL-2 melanoma was 96.7%; with EKVX NSCLC, 101%; in the assay with SN12C renal it was 98%; with UO-31 renal, 73.1%; in the assay on TK-10 renal, 107%; in the assay on ACHN renal it was 97.7%. The growth in the assay on CAKI-1 renal was 77.2%; in the assay on A498 renal it was 89.2%; with CCRF-CEM leukemia, 84.4%; in the assay on MOLT-4 leukemia it was 106%; in the assay with SR leukemia, 83.3%; in the assay with RPMI-8226 leukemia, 95.6%. Further, the growth in the assay with OVCAR-8 ovarian is 95.6%; in the assay on OVCAR-5 ovarian, 102%; in the assay on OVCAR-4 ovarian it was 96.8%; with SK-OV-3 ovarian, 97.2%; in the assay with IGROV1 ovarian, 91.9%; with OVCAR-3 ovarian it was 102%. Besides, the growth in the assay with HS 578T breast was 95%; in the assay on NCI/ADR-RES ovarian it was 103%.

With `COCCn1cc(-c2nc(-c3cc4cccnc4n3C)cs2)c2cc(OC)ccc21`, the growth with SK-MEL-2 melanoma is 56.3%; with EKVX NSCLC, 24.8%; in the assay with SN12C renal, 73%; in the assay with UO-31 renal, 51%; in the assay with TK-10 renal, 19.5%; in the assay with ACHN renal it was 64.2%. The growth with CAKI-1 renal is 74.5%; in the assay on A498 renal, 46.6%; in the assay with CCRF-CEM leukemia it was 28.8%; in the assay on MOLT-4 leukemia it was 48.5%; in the assay on SR leukemia, 31%; with RPMI-8226 leukemia it was 41%. For the same compound, the growth in the assay on OVCAR-8 ovarian is 48.9%; in the assay with OVCAR-5 ovarian it was 37.5%; with OVCAR-4 ovarian it was 8.84% (active); in the assay on SK-OV-3 ovarian, 50%; in the assay with IGROV1 ovarian, 28.4%; in the assay on OVCAR-3 ovarian, 6.53% (active). Further, the growth in the assay on HS 578T breast is 56.8%; with NCI/ADR-RES ovarian, 45.9%.

As for `CS(=O)(=O)c1ccc(/C(=N/NC(N)=S)c2ccc(F)cc2)cc1`, the growth in the assay on SK-MEL-2 melanoma was 112%; with EKVX NSCLC it was 92.5%; in the assay on SN12C renal it was 96.5%; in the assay on UO-31 renal it was 71.1%; in the assay with TK-10 renal it was 115%; with ACHN renal it was 100%. The growth was 94.7% in the assay on CAKI-1 renal; 82.2% in the assay on A498 renal; 92.9% with CCRF-CEM leukemia; 103% with MOLT-4 leukemia; 103% with SR leukemia; 99.5% with RPMI-8226 leukemia. Besides, the growth was 103% in the assay on OVCAR-8 ovarian; 104% in the assay with OVCAR-5 ovarian; 104% with OVCAR-4 ovarian; 112% in the assay with SK-OV-3 ovarian; 101% with IGROV1 ovarian; 108% with OVCAR-3 ovarian. Further, the growth with HS 578T breast and in the assay on NCI/ADR-RES ovarian was 102% in each case.

`COc1ccc(-c2cc(-c3ccc(Nc4nc(Nc5ccc(Cl)cc5)nc(Nc5ccc(Cl)cc5)n4)cc3)no2)cc1`: the growth with SK-MEL-2 melanoma is 58.1%; in the assay with EKVX NSCLC, 76.3%; with SN12C renal, 94%; in the assay on UO-31 renal, 65.3%; with TK-10 renal, 108%; with ACHN renal, 83.6%. Further, the growth in the assay with CAKI-1 renal was 83.3%; with A498 renal, 86.8%; with CCRF-CEM leukemia, 38.9%; in the assay with MOLT-4 leukemia, 9.97% (active); in the assay on SR leukemia it was 2.43% (active); with RPMI-8226 leukemia it was 12.5%. The growth in the assay on OVCAR-8 ovarian was 85.7%; in the assay on OVCAR-5 ovarian, 86%; in the assay with OVCAR-4 ovarian, 77.4%; in the assay on SK-OV-3 ovarian, 127%; in the assay with IGROV1 ovarian, 63.8%; in the assay on OVCAR-3 ovarian it was 71.1%. In addition, the results for the growth in the assay with HS 578T breast and in the assay with NCI/ADR-RES ovarian were 90.2% and 81.8%, respectively.
